HCV inh – qHTS Assay for Inhibitors of Hepatitis C Virus (HCV); Huh7.5.1 HCVcc-Cre infection, luciferase reporter, 44 h; Potency, µM (top dose mostly 41.8 µM), for the others: top-dose activity change, negative = inhibition, most hits filed as inhibitors; 340,000 compounds, 3.4% hits; AID 651820, 2012; active = well fitted inhibition curve with a large enough effect; inconclusive = small, poorly fitted or top-dose-only effect, or another doubt; inactive = no such curve, though single readings can be large or run the other way; note: potency is the fitted concentration of half-maximal effect; % is set by controls: 0 for no effect and ±100 for the full control effect
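Infectious HCV cell culture screen: compound-treated cells (1,000/well, pre-plated 4 h) are infected with HCVcc-Cre at roughly 0.5 moi and grown 44 h. Infection is quantified by luciferase signal after 15 min substrate incubation at room temperature.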
SARS PLP yeast – qHTS of Yeast-based Assay for SARS-CoV PLP. S. cerevisiae expressing SARS-CoV PLpro, growth rescue. Potency, µM (doses to about 32.9 µM), for inactives: top-dose activity, positive = growth rescue, hits mostly activators. 330,000 compounds, 0.19% hits. AID 485353, 2010; calls by dose curve; note: potency is the fitted concentration of half-maximal effect; 0% is about no effect; nearly all actives have a fitted effect of over 55% in size
FMDV antiviral – High Throughput Screening for Foot and Mouth Disease Virus Antivirals; AID 1159524, 2015; Potency, µM (titrated, usually from 57.9 µM), inactives show at the highest dose activity change, negative = inhibition, hits mostly inhibitors; FMDV antiviral cell-based qHTS; 410,000 compounds, 1.2% hits; calls by dose curve; tested in HEK293T cells; note: read-out not given here; potency is the fitted concentration of half-maximal effect; % is set by controls: 0 for no effect and ±100 for the full control effect; nearly all actives have a fitted effect of over 45% in size
Lassa entry inh – qHTS for Inhibitors of binding or entry into cells for Lassa Virus; Lassa virus pseudotype entry inhibition, cell reporter; Potency, µM (doses to about 37.9 µM), for the others: at the top dose activity change, negative = inhibition, usual class: inhibitors; 300,000 compounds, 1.2% hits; AID 540256, 2011; calls by dose curve; tested in HEK293 cells; note: potency is the fitted concentration of half-maximal effect; % is set by controls: 0 for no effect and ±100 for the full control effect; nearly all actives have a fitted effect of over 50% in size
HCMV inh – qHTS Assay for inhibitors of the human cytomegalovirus (HCMV); HFF cells, HCMV-luciferase reporter, 72 h; hits give low values; 410,000 compounds, 4.5% hits; activity change, negative = inhibition, % at 57.5 µM; AID 1259415, 2018; in the data active = activity change below about -60%; inconclusive = no clear call, values can overlap the other calls; inactive = above about -39%; note: % is set by controls: 0 for no effect and ±100 for the full control effect
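Luciferase read-out from HCMV-luciferase-infected HFFs (MOI 1 PFU/cell) 72 h post infection at 37C; compounds added after 16 h cell attachment; activity normalized between buffer-only basal and Salinomycin (10uM) inhibitor controls.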
Marburg entry inh – qHTS for inhibitors of binding or entry into cells for Marburg Virus. 300,000 compounds, 1.8% hits. Potency, µM (doses to about 37.8 µM), inactives show top-dose activity change, negative = inhibition, usual class: inhibitors. Marburg virus pseudotyped entry inhibition, cell reporter. AID 540276, 2011; calls by dose curve; tested in HEK293 cells; note: potency is the fitted concentration of half-maximal effect; % is set by controls: 0 for no effect and ±100 for the full control effect
Numbers without * were called inactive; ? = inconclusive; / = not tested or not shown; + = active, no number; [ ] = dose if it differs, or a comment. Rows were chosen to be rich in hits. Some 8% of all compounds tested hit in one or more screens of this group.

SMILES	HCV inh	SARS PLP yeast	FMDV antiviral	Lassa entry inh	HCMV inh	Marburg entry inh
COc1ccc(C(=O)c2ccc3oc(-c4ccc(OC)cc4)c(-c4ccc(O)cc4)c3c2)cc1	8.91µM*	-1.7%	-5.8%	/	-64.5*	/
CC(=O)Nc1sc2c(c1C(c1ccc(Cl)cc1)N1CCOCC1)CCCC2 (stereo not given)	1.5%	0.0%	?	?	-94.3*	?
Cn1c(-n2cccc2)c(-c2c(-c3ccccc3)[nH]c3c2c(=O)n(C)c(=O)n3C)c(=O)n(C)c1=O	/	/	0.6%	-1.7%[46.1 µM]	-0.1	0.3%[46.1 µM]
COc1ccc(C(=O)N/N=C/c2ccc(N(C)c3ccccc3)cc2)cc1	7.08µM*	/	31.6µM*	/	-36.5	/
FC(F)(F)c1ccc(CN2C[C@@H]3C(c4ccc(Cl)nc4)C4(c5cccnc5)CC3(C4)[C@H]2c2ccccc2)cc1 (stereo not given in full)	-7.6%	-4.7%	?	/	-67.4*	/
CCOc1cccc2sc(N(CCN(C)C)C(=O)/C=C/c3cccs3)nc12	31.6µM*	5.0%	?	?	/	?
CNc1nc2cnc(Nc3cccc(F)c3)cc2n1-c1cccc(C(F)(F)F)c1	/	/	/	/	-30.3	/
Cc1ccc(NC(=O)CSc2nc(=O)n(Cc3ccccn3)c3c2CCC3)cc1F	/	/	-24.2%	-7.6%[46.1 µM]	-35.8	/
CCOC(=O)CSc1nc2sc3c(c2c(=O)n1Cc1ccccc1)CC(C)CC3 (stereo not given)	/	/	-11.1%	3.0%[46.1 µM]	11.4	/
COc1ccccc1C(=O)N[C@@H]1c2ccccc2C2(CCN(Cc3cccnc3)CC2)[C@H]1O	/	/	-5.8%	/	/	/
Cc1nc2cccnc2n1C1CCN(C(=O)Nc2ccccc2C(F)(F)F)CC1	/	/	-26.6%	-5.3%[46.1 µM]	0.4	/
CC(C(=O)Nc1ccc(O)cc1)c1cccc(C(=O)c2ccccc2)c1 (stereo not given)	12.6µM*	0.7%	?	?	-62.9*	?
COc1ccc(CN(CCNC(=O)CCCCC(=O)NCCN(Cc2ccc(OC)cc2)C(C)C)C(C)C)cc1	11.2µM*	/	-13.3%	/	?	/
O=C(/C=C\Nc1cccc(F)c1)c1cccs1	5.7%	-16.9%	-36.1%	11.2µM*	69.9	?
CC(=O)Nc1sc2c(c1C(c1ccc(F)cc1)N1CCOCC1)CCCC2 (stereo not given)	7.9%	-11.2%	?	-25.2%	-86.2*	12.6µM*
CC(=O)c1cccc(NC(=O)CC2CCCC2)c1	-5.6%	-2.0%	55.5%	-6.5%[46.1 µM]	20.5	-1.7%[46.1 µM]
CCc1nc2ccccc2c(C(=O)NCc2ccccc2)c1C	-15.2%	-0.4%	-6.9%	7.2%	-67.5*	-3.6%
O=C(Nc1ccc(Cl)cc1)Nc1nc(-c2sccc2Br)cs1	18.4%	4.7%	1.0%	?	?	?
COc1ccccc1N(Cc1ccccc1)S(=O)(=O)c1cccc(C(=O)Nc2cc(C)ccn2)c1	?	-6.5%	?	?	-89.9*	?
CCn1c(=O)c2cc(C(=O)N(C)c3cc(C)ccc3OC)sc2c2ccccc21	12.6µM*	-1.8%	-47.2%	/	0.0	/
COc1ccccc1CNC(=O)CSc1nc(=O)[nH]c2c1CCC2	/	/	-6.9%	-0.1%[46.1 µM]	-27.9	/
CN1CCN(Cc2ccc(OCc3ccccc3)cc2)CC1	5.62µM*	-0.2%	28.9%	?	-10.2	?
Cc1ccc(C(=O)NCCCNC(=O)c2ccccn2)cc1	8.5%	12.6%	-8.7%	12.4%[46.1 µM]	17.8	2.5%[46.1 µM]
CC1=NN(/C(=N\c2nnc(C)s2)Nc2ccc(C(C)(C)C)cc2)[C@H](c2ccc(C)cc2)S1	-5.3%	-56.7%	-16.6%	-18.3%	26.3	8.2µM*
Cc1ccc2[nH]c(-c3ccc(Cl)cc3)c(C#N)c2c1	/	/	/	/	33.6	/
SMILES	HCV inh	SARS PLP yeast	FMDV antiviral	Lassa entry inh	HCMV inh	Marburg entry inh
O=C(O)C1=C[C@H](c2csc3ccccc23)C[C@H](OCc2ccc(CO)cc2)O1	26.8%	-2.5%	-3.9%	/	4.7	/
CCc1cc(-c2nnn(CCC3COCCO3)c2CC)ccc1-c1cn(CCc2c[nH]c3ccccc23)nn1 (stereo not given)	/	/	0.0%	/	-80.0*	/
COc1cc(NC(=O)c2nnn(CC(=O)Nc3ccccc3)c2N)cc(OC)c1	/	/	-8.3%	8.8%[46.1 µM]	?	/
c1ccc(-c2nc(NCc3ccco3)c3ccccc3n2)nc1	?	-17.1%	?	?	-102.3*	?
COc1ccc(NC(=O)C(=O)NCCc2ccc(OC)c(OC)c2)c(OC)c1	/	/	-1.8%	-5.3%[46.1 µM]	2.3	/
CCCCCCCCCCCCCCCC(=O)OCC1OC(n2ccc(N)nc2=O)C(O)C1O (stereo not given)	?	/	-2.1%	-9.9%	-35.6	1.5%
Cc1ccc(C)c(NC(=O)CSc2cn(CC(=O)N3CCCCC3)c3ccccc23)c1	/	/	4.4%	-0.7%[46.1 µM]	?	/
CCCCc1ccc(S(=O)(=O)NCCc2ccncc2)cc1	11.2µM*	-2.0%	-4.0%	?	-63.0*	-20.9%[46.1 µM]
CC(C)c1ccc(/C=C2\SC(=S)N(CCC(=O)NCCCn3ccnc3)C2=O)cc1	?	/	1.6%	?	-97.0*	?
C=CCN=C1S/C(=C/c2cccc([N+](=O)[O-])c2)C(=O)N1CC=C	?	-1.5%	?	/	-74.4*	/
CCN1CCN(c2cc(C(C)C)nc3c(-c4ccccc4)c(C)nn23)CC1	-89.2%	-0.9%	-20.3%	?	-92.7*	?
C=CCSc1nnc(C2CCCN(Cc3ccccc3O)C2)n1C (stereo not given)	/	/	3.0%	/	/	/
COC(=O)C1=C(C(=O)OC)[C@@H]2N(C)c3ccccc3[C@@]23C[C@@H](CO)N(C(=O)NC2CCCCC2)C3=N1	/	/	/	/	/	-1.9%[14.2 µM]
O=C(Nc1ccccc1OCc1ccccc1)c1ccccc1Br	11.2µM*	-3.9%	-8.9%	/	0.8	/
CS(=O)(=O)c1nc(-c2ccc(F)cc2)cc(C(F)(F)F)n1	6.31µM*	-5.7%	28.2µM*	?	-98.9*	?
COc1ccc2[nH]c3c(c2c1)CCN1C(=O)C(CC(=O)NCCc2ccccn2)C[C@H](C(=O)N2CCCCC2)[C@@]31CCc1ccccc1 (stereo not given in full)	7.94µM*	-2.2%	6.8%	/	-7.0	-2.9%
CCn1c(=O)c(-c2ccccc2)c(O)c2ccccc21	-3.3%	-3.2%	-13.3%	0.9%	-17.1	-1.2%
CCOC(=O)c1c(C=O)c(C)n(Cc2ccccc2Cl)c1C	?	-16.4%	?	1.8%	-8.5	10.9%
CN(Cc1ccc(C#CCCO)cc1)CC1CCCN(CCc2ccc(Cl)cc2)C1 (stereo not given)	-3.9%	-2.8%	-16.9%	/	-7.3	/
CCN(C(=O)c1cn(-c2ccc(OC)cc2)c(=O)c2ccccc12)c1cccc(Cl)c1	/	/	-8.8%	1.4%[46.1 µM]	?	/
COc1ccc(N(C)C(=O)c2cc3c(s2)-c2ccc(Cl)cc2S(=O)(=O)C3)c(OC)c1	?	0.5%	28.2µM*	/	?	/
CCOC(=O)C1NNN2C3CCCCC3C(N(CC)CC)NC12 (stereo not given)	/	/	/	/	/	17.5%[46.1 µM]
CNC(=O)c1ccc(-c2sc3nc(N4CCOCC4)c4c(c3c2N)CC(C)(C)OC4)o1	?	3.4%	-14.0%	?	115.7	?
COc1ccc(Br)cc1CNC(=O)Cn1nc(C)n2c(cc3cc(F)ccc32)c1=O	/	/	-15.9%	/	21.1	6.1%[46.1 µM]
